This passage reports growth results from PubChem BioAssay (NCI).

This is part of a sample that, as a whole, favours compounds with a hit. Of some 83,000 tested, about 20% had one in any assay.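 48-hour exposure, single concentration, 96-well plates; percent growth endpoint where 0 means no net growth. Active: below 10.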 Activity calls are given as the source filed them.

The test system of the first assay is NCI-H522 lung. Description: NCI-60 one-dose screen, 48 h (100 = growth as untreated, 0 = no growth, -100 = all killed). Particulars: 10 µM unless noted.
With `CCCSC1=NC2C(N(CC)C(=O)N2CC)N1/N=C/C=C/c1ccccc1[N+](=O)[O-]` (stereo not drawn), the growth is 0.595% (active).
As for `COC(=O)C1=Nc2ccc(F)cc2/C1=C/c1sc(=S)[nH]c1O`, the growth was -33.3% (active).
Take `O=C1c2cc(Br)ccc2Oc2cc([N+](=O)[O-])ccc2N1c1ccc(I)cc1F`: the growth was 96.2% (inactive).
The same measure, in the same setting: as for `COc1cccc(-c2nn(C)c3sc(C(=O)NCCN4CCN(c5ccccc5F)CC4)cc23)c1`, the figure is 60.9% (inactive); as for `O=S(=O)(c1ccccc1)n1cc2c(c1-c1ccccc1)CCc1sc(Nc3ccccc3)nc1-2`, 77.7% (inactive).
The same measure, in the same setting: under `CN1CCN(Cc2ccc(NC(=O)c3cncc(C#Cc4nc(N)nc5[nH]ncc45)c3)cc2C(F)(F)F)CC1` stands -37.1% (active).
Still for that read-out and setting: under `Clc1ccc(-c2nnc(COc3ccc(C4=NNC(c5ccco5)C4)cc3)o2)cc1` (stereo not drawn) stands 86.7% (inactive); under `CC(=O)c1ccc(Cc2ccc(C(C)=O)s2)s1`, 95.8% (inactive).
As to `CCOC(=O)c1cnc2ccc(Cl)cc2c1NCCCN(C)C`, the growth was -17.5% (active).
Turning to `CCN1C(=O)N(CC)C2C1NN=c1s/c(=C3\C(=O)N(CC(C)(C)C)c4ccccc43)c(=O)n12` (stereo not drawn), the growth was -4.26% (active).
Same read-out and setting: under `CC(=O)c1ccc2oc(=O)n(Cc3ccc(C#N)cc3)c(=O)c2c1` stands 99.5% (inactive); under `O=C1/C(=C/c2cccc(O)c2)COc2ccc(O)cc21`, 36.6% (inactive); under `O=C(Nc1nc2c(s1)CCc1c-2c(Br)n(Cc2ccccc2)c1Br)c1ccccc1`, 61.9% (inactive).
On to `Nc1n[nH]c2ccc([C@@H]3Nc4ccc5[nH]ncc5c4[C@H]4[C@H]5CCC(C5)[C@H]43)cc12`, for which the growth was -21.4% (active).
Take `CN(C)c1ccc(/C=C/c2ccnc3c(O)cccc23)cc1`: the growth is -10.9% (active).
`CCOC(=O)c1cc2c(n1Cc1cccc(OC)c1)-c1oncc1CCC2`: the growth is 14.5% (inactive).
The same measure, in the same setting: as for `Cn1nc(C(C)(C)C)cc1NC(=O)Cc1ccc(/C=C2\C(=O)Nc3ccccc32)cc1`, the figure is 45% (inactive); as for `Cc1c(C(=O)OCCO)cc(-c2ccc(Cl)cc2)n1-c1ccc(Cl)cc1Cl`, 54.7% (inactive).
Consider `CCC1=C[C@]2(C3CC(=O)N(c4ccccc4)C3=O)CC(C(C)(C)C)C[C@@H]2[C@@H]2C(=O)N(c3ccccc3)C(=O)[C@H]12` (stereo partly drawn), for which the growth is 57.3% (inactive).
The same measure, in the same setting: as for `Nc1ccc(-c2nn3c(CCC(=O)c4nc5ncccc5[nH]4)nnc3s2)c(O)c1`, the figure is 81.2% (inactive).
On to `CCCCCCc1cc2cc(-c3nc4ccccc4[nH]3)c(=Nc3ccccc3C)oc2cc1O`, for which the growth is 14.3% (inactive).
As for `COc1ccc(OC)c(N(CCN2C(=O)c3ccccc3C2=O)C(=O)CCl)c1`, the growth is -73.3% (active).
For `COc1ccc(C)c2sc(N(Cc3cccnc3)C(=O)c3ccc(C#N)cc3)nc12`, the growth was -22.2% (active).
Still for that read-out and setting: as for `O=C(/C=C/c1ccccn1)c1ccc(OCc2nnc(-c3ccc(Cl)cc3)o2)cc1`, the figure is 63.7% (inactive).
As to `COc1ccc(C2C3=C(COC3=O)N(CCO)c3cc4c(cc32)CCC4)cc1` (stereo not drawn), the growth is 37.8% (inactive).
Still for that read-out and setting: as for `CN(C)/C=C1\SC(=Nc2ccc(Cl)cc2)NC1=O`, the figure is 95.8% (inactive).
On the same count and under the same terms, as for `c1ccc(CNc2nc(Nc3ccccc3)nc3ccccc23)cc1`, the figure is 40.7% (inactive); as for `COc1ccc2c(c1)C=C1CSCC3=Cc4cc(OC)ccc4OC13O2`, 15.1% (inactive).
Still for that read-out and setting: as for `COc1ccc(C(O)(CCC(C)C)C(CN2CCOCC2)c2ccc(Cl)cc2)cc1` (stereo not drawn), the figure is -16.9% (active); as for `COC(=O)[C@H]1CCCN1C(=O)[C@H]1CCCN1C(=O)[C@H](Cc1c[nH]c2ccccc12)NC(=S)Nc1cc(C(F)(F)F)cc(C(F)(F)F)c1`, 68.6% (inactive); as for `CCn1c(Cc2ccccc2Nc2c(Cl)cccc2Cl)nnc1SCC(=O)NN1C(=O)/C(=C/c2cccc(OC)c2OC)SC1=S`, 86.8% (inactive).
As for `CCCC(c1nnnn1C1CCCCC1)N1CCN(C(=O)c2ccco2)CC1` (stereo not drawn), the growth is 62.5% (inactive).
Still for that read-out and setting: under `C1=CC2(C=C1)OC21CCC2(C=CC3(C2)OC3C2CCCCC2)CC1` (stereo not drawn) stands 106% (inactive); under `O=C(NC1CCN(Cc2ccccc2)CC1)c1cc(C(=O)NC2CCN(Cc3ccccc3)CC2)cc(C(=O)NC2CCN(Cc3ccccc3)CC2)c1`, -67.7% (active).
On the same count and under the same terms, as for `COc1cc(-c2c3c(c(Br)n2Cc2ccccc2)-c2nc(N)sc2CC3)cc(OC)c1OC`, the figure is 38.4% (inactive); as for `NC(CCc1nc2ccccc2c(=O)[nH]1)C(=O)O` (stereo not drawn), 91.7% (inactive); as for `Nc1no[n+]([O-])c1-c1nnc2c(n1)-c1ccccc1C2=O`, 96% (inactive).
On to `CCOc1ccc(-c2nonc2NC(=O)c2cccc(C)c2)cc1OCC`, for which the growth was 84% (inactive).
On the same count and under the same terms, under `Cc1ccc(OCCCCCCNCCO)c(C)c1` stands -8.65% (active).

For a further assay, the system named is A549/ATCC NSCLC. The assay is described as above. As to conditions: 10 µM unless noted.
In the case of `CCCSC1=NC2C(N(CC)C(=O)N2CC)N1/N=C/C=C/c1ccccc1[N+](=O)[O-]` (stereo not drawn), the growth was 35.8% (inactive).
As for `COC(=O)C1=Nc2ccc(F)cc2/C1=C/c1sc(=S)[nH]c1O`, the growth was 17.7% (inactive).
The same measure, in the same setting: as for `O=C1c2cc(Br)ccc2Oc2cc([N+](=O)[O-])ccc2N1c1ccc(I)cc1F`, the figure is 82% (inactive).
Still for that read-out and setting: as for `COc1cccc(-c2nn(C)c3sc(C(=O)NCCN4CCN(c5ccccc5F)CC4)cc23)c1`, the figure is 74.7% (inactive).
The same measure, in the same setting: under `O=S(=O)(c1ccccc1)n1cc2c(c1-c1ccccc1)CCc1sc(Nc3ccccc3)nc1-2` stands 75.2% (inactive).
`CN1CCN(Cc2ccc(NC(=O)c3cncc(C#Cc4nc(N)nc5[nH]ncc45)c3)cc2C(F)(F)F)CC1`: the growth is 103% (inactive).
The same measure, in the same setting: as for `Clc1ccc(-c2nnc(COc3ccc(C4=NNC(c5ccco5)C4)cc3)o2)cc1` (stereo not drawn), the figure is 45.6% (inactive); as for `CC(=O)c1ccc(Cc2ccc(C(C)=O)s2)s1`, 105% (inactive); as for `CCOC(=O)c1cnc2ccc(Cl)cc2c1NCCCN(C)C`, 4.15% (active).
On to `CCN1C(=O)N(CC)C2C1NN=c1s/c(=C3\C(=O)N(CC(C)(C)C)c4ccccc43)c(=O)n12` (stereo not drawn), for which the growth was 30.1% (inactive).
The same measure, in the same setting: as for `CC(=O)c1ccc2oc(=O)n(Cc3ccc(C#N)cc3)c(=O)c2c1`, the figure is 103% (inactive); as for `O=C1/C(=C/c2cccc(O)c2)COc2ccc(O)cc21`, 103% (inactive); as for `O=C(Nc1nc2c(s1)CCc1c-2c(Br)n(Cc2ccccc2)c1Br)c1ccccc1`, 67.2% (inactive).
Regarding `Nc1n[nH]c2ccc([C@@H]3Nc4ccc5[nH]ncc5c4[C@H]4[C@H]5CCC(C5)[C@H]43)cc12`, the growth is 18.5% (inactive).
Turning to `CN(C)c1ccc(/C=C/c2ccnc3c(O)cccc23)cc1`, the growth is 3.5% (active).
Same read-out and setting: under `CCOC(=O)c1cc2c(n1Cc1cccc(OC)c1)-c1oncc1CCC2` stands 42.3% (inactive); under `Cn1nc(C(C)(C)C)cc1NC(=O)Cc1ccc(/C=C2\C(=O)Nc3ccccc32)cc1`, 57.6% (inactive); under `Cc1c(C(=O)OCCO)cc(-c2ccc(Cl)cc2)n1-c1ccc(Cl)cc1Cl`, 47.6% (inactive).
On the same count and under the same terms, as for `CCC1=C[C@]2(C3CC(=O)N(c4ccccc4)C3=O)CC(C(C)(C)C)C[C@@H]2[C@@H]2C(=O)N(c3ccccc3)C(=O)[C@H]12` (stereo partly drawn), the figure is 68.7% (inactive); as for `Nc1ccc(-c2nn3c(CCC(=O)c4nc5ncccc5[nH]4)nnc3s2)c(O)c1`, 89.6% (inactive); as for `CCCCCCc1cc2cc(-c3nc4ccccc4[nH]3)c(=Nc3ccccc3C)oc2cc1O`, 49.9% (inactive).
Same read-out and setting: under `COc1ccc(OC)c(N(CCN2C(=O)c3ccccc3C2=O)C(=O)CCl)c1` stands 76% (inactive).
For `COc1ccc(C)c2sc(N(Cc3cccnc3)C(=O)c3ccc(C#N)cc3)nc12`, the growth was 6.76% (active).
Still for that read-out and setting: as for `O=C(/C=C/c1ccccn1)c1ccc(OCc2nnc(-c3ccc(Cl)cc3)o2)cc1`, the figure is 34.1% (inactive); as for `COc1ccc(C2C3=C(COC3=O)N(CCO)c3cc4c(cc32)CCC4)cc1` (stereo not drawn), 46.6% (inactive).
Still for that read-out and setting: under `CN(C)/C=C1\SC(=Nc2ccc(Cl)cc2)NC1=O` stands 100% (inactive); under `c1ccc(CNc2nc(Nc3ccccc3)nc3ccccc23)cc1`, 29.6% (inactive); under `COc1ccc2c(c1)C=C1CSCC3=Cc4cc(OC)ccc4OC13O2`, 23.6% (inactive).
On the same count and under the same terms, as for `COc1ccc(C(O)(CCC(C)C)C(CN2CCOCC2)c2ccc(Cl)cc2)cc1` (stereo not drawn), the figure is 62.4% (inactive); as for `COC(=O)[C@H]1CCCN1C(=O)[C@H]1CCCN1C(=O)[C@H](Cc1c[nH]c2ccccc12)NC(=S)Nc1cc(C(F)(F)F)cc(C(F)(F)F)c1`, 35% (inactive).
Consider `CCn1c(Cc2ccccc2Nc2c(Cl)cccc2Cl)nnc1SCC(=O)NN1C(=O)/C(=C/c2cccc(OC)c2OC)SC1=S`, for which the growth was 96.3% (inactive).
On the same count and under the same terms, as for `CCCC(c1nnnn1C1CCCCC1)N1CCN(C(=O)c2ccco2)CC1` (stereo not drawn), the figure is 55.2% (inactive); as for `C1=CC2(C=C1)OC21CCC2(C=CC3(C2)OC3C2CCCCC2)CC1` (stereo not drawn), 101% (inactive); as for `O=C(NC1CCN(Cc2ccccc2)CC1)c1cc(C(=O)NC2CCN(Cc3ccccc3)CC2)cc(C(=O)NC2CCN(Cc3ccccc3)CC2)c1`, 39.8% (inactive).
On the same count and under the same terms, under `COc1cc(-c2c3c(c(Br)n2Cc2ccccc2)-c2nc(N)sc2CC3)cc(OC)c1OC` stands 82.9% (inactive); under `NC(CCc1nc2ccccc2c(=O)[nH]1)C(=O)O` (stereo not drawn), 105% (inactive).
For the molecule `Nc1no[n+]([O-])c1-c1nnc2c(n1)-c1ccccc1C2=O`, the growth was 98.1% (inactive).
Still for that read-out and setting: as for `CCOc1ccc(-c2nonc2NC(=O)c2cccc(C)c2)cc1OCC`, the figure is 65.4% (inactive); as for `Cc1ccc(OCCCCCCNCCO)c(C)c1`, 5.92% (active).
